This note sets out measurements from ChEMBL document CHEMBL1961873, “Compounds: GSK PKIS; Assays: Nanosyn kinase panel” (2012).

Several values for one entry are separate records, joined by “and”; a condition that tells them apart may be missing. Equal values may be shown once.

One experiment deals with Casein kinase I isoform gamma-2 (Homo sapiens) (UniProt P78368). Conditions: at 1 µM.
Chain of Casein kinase I isoform gamma-2 (Homo sapiens) (P78368 whole entry, looked up, canonical isoform): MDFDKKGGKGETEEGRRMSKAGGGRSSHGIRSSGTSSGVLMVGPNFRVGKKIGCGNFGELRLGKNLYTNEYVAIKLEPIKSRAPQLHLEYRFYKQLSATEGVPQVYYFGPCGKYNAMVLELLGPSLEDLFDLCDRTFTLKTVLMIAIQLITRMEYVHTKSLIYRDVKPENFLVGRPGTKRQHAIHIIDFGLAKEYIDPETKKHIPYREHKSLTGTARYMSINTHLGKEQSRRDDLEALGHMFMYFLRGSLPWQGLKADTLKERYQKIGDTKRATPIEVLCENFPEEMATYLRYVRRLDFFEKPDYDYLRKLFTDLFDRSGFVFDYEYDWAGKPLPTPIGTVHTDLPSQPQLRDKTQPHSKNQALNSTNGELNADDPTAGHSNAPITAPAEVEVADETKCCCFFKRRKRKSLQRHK
A word on the inhibition: it is the change of the read-out against control, counted positive when it falls. For the compound `Cc1cc(O)cc(C)c1/C=C/c1cncc(C(N)=O)c1`, the inhibition was 2.37%.
Still for that read-out and setting: in the case of `CC1=C(C(=O)Nc2ccc3[nH]ncc3c2)C(c2ccc(F)cc2)N=C(c2ccc(C(F)(F)F)nc2)N1` (configuration not stated) it was 2.44%.
The same measure, in the same setting: as for `COc1c(C(N)=O)cc(-c2ccc(Cl)cc2)cc1-c1ccc(S(N)(=O)=O)cc1`, the figure is 5.53%; as for `Cc1cc(O)cc(C)c1/C=C/c1cncc(C(=O)OC(C)(C)C)c1`, 3.13%.
Still for that read-out and setting: in the case of `COc1ccc(Nc2ncc(-c3ccccc3)o2)cc1OC` it was 4.12%; in that of `Fc1ccc(Nc2nccc(-c3c(-c4ccc(C(F)(F)F)cc4)nn4ncccc34)n2)cc1F`, 4.13%.
Take `O=C(O[C@H]1CN[C@H](C#Cc2cc3ncnc(Nc4ccc(OCc5cccc(F)c5)c(Cl)c4)c3s2)C1)N1CCOCC1`: the inhibition turned out to be 5.59%.
On the same count and under the same terms, as for `COc1ccc2ncn(-c3cc(O[C@H](C)c4ccccc4C(F)(F)F)c(C(N)=O)s3)c2c1`, the figure is -0.54%; as for `CNC(=O)c1ncccc1Nc1nc(Nc2cc3c(cc2OC)CCCN3C(=O)CN(C)C)nc2[nH]ccc12`, 5.64%.
The same measure, in the same setting: in the case of `COc1ccccc1-c1cc(/C=C2\C(=O)Nc3ncc(Br)cc32)cc(Br)c1O` it was 6.34%; in that of `c1cnn2ncc(-c3ccnc(NCCCN4CCOCC4)n3)c2c1`, 5.14%.
In the case of `CCCNc1cccc(-n2ncc3c(N/N=C/c4ccncc4)ncnc32)c1`, the inhibition turned out to be 1.01%.
In the case of `OCCCNc1nccc(-c2c(-c3ccc(F)cc3)nn3cc(C(F)(F)F)ccc23)n1`, the inhibition stood at 4.56%.
In the case of `CS(=O)(=O)Nc1ccc(-c2ccc3c(NC(=O)C4CC4)n[nH]c3c2)cc1`, the inhibition was determined as 4.11%.
Same read-out and setting: in the case of `CN1CCC(C(=O)Nc2n[nH]c3nc(-c4ccc(O)cc4)c(Br)cc23)CC1` it was 2.84% and 1.66%; in that of `CS(=O)(=O)Nc1ccc(-c2cc(-c3ccccc3)cc(C(N)=O)c2N)cc1`, 0.9%; in that of `COc1cccc(Nc2nccc(-c3cnn4ncccc34)n2)c1`, 47.2%.
Regarding `CS(=O)(=O)CCNCc1ccc(-c2ccc3ncnc(Nc4ccc(OCc5ccccc5)cc4)c3c2)o1`, the inhibition was determined as 2.81%.
For the compound `CC(C)c1ccc(-c2cc(-c3c[nH]nc3-c3ccccn3)ccn2)cc1`, the inhibition was 1.17%.
Same read-out and setting: as for `FC(F)(F)CNc1nccc(-c2cnn3ncccc23)n1`, the figure is 14.1%; as for `Cc1nnc(-c2cccc(-c3ccc(C(=O)NCC4CC4)cc3)c2)o1`, 4.15%; as for `COc1ccc(-c2nn3ncccc3c2-c2ccnc(Nc3ccc(F)c(F)c3)n2)cc1`, 3.56%.
With `O=C(Nc1n[nH]c2nnc(-c3cccnc3)cc12)C1CC1`, the inhibition is -0.48%.
Same read-out and setting: as for `NS(=O)(=O)c1ccc(N/N=C2\C(=O)Nc3cccc(CCc4ccncc4)c32)cc1`, the figure is 0.54%; as for `CNC(=O)c1cncc(/C=C/c2ccccc2C)c1`, 2.72%; as for `NS(=O)(=O)c1ccc(N/N=C2\C(=O)Nc3ccc(C(=O)NCc4ccncc4)cc32)cc1`, 4.22%.
On the same count and under the same terms, as for `CCS(=O)(=O)c1ccc(OC)c(Nc2ncc(-c3cccc(F)c3)o2)c1`, the figure is 4.64%; as for `COc1cccc(-n2ncc3c(N/N=C/c4ccc(C(=O)NCCN(C)C)cc4)ncnc32)c1`, 8.69%; as for `COC(=O)Nc1nc2ccc(Oc3ccc(NC(=O)Nc4cc(C(F)(F)F)ccc4F)cc3)cc2s1`, -0.08%.
On the same count and under the same terms, as for `Cn1c(-c2nonc2N)nc2cnccc21`, the figure is 3.42%; as for `CCN1CCC(C(=O)Nc2n[nH]c3nnc(-c4cccc(F)c4F)cc23)CC1`, -0.17%.

The target of a further experiment is Casein kinase I isoform gamma-3 (Homo sapiens) (UniProt Q9Y6M4). Conditions: at 0.1 µM.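 Note: reported value is the mean percent inhibition of the kinase.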
Chain of Casein kinase I isoform gamma-3 (Homo sapiens) (Q9Y6M4 whole entry, looked up, canonical isoform): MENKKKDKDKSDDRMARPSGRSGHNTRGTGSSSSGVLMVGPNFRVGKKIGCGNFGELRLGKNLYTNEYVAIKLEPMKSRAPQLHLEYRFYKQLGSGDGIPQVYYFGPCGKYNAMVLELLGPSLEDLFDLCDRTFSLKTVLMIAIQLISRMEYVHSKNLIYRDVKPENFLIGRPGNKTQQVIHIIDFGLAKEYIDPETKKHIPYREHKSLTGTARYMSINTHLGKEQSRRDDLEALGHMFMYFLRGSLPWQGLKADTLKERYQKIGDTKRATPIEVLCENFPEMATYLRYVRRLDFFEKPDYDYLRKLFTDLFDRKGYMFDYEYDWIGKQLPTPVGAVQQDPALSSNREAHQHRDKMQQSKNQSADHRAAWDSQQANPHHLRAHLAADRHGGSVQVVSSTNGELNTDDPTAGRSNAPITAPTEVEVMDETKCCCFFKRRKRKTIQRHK
In the case of `Cc1cc(O)cc(C)c1/C=C/c1cncc(C(N)=O)c1`, the inhibition was 2.87%.
On the same count and under the same terms, in the case of `CC1=C(C(=O)Nc2ccc3[nH]ncc3c2)C(c2ccc(F)cc2)N=C(c2ccc(C(F)(F)F)nc2)N1` (configuration not stated) it was 0.89%; in that of `COc1c(C(N)=O)cc(-c2ccc(Cl)cc2)cc1-c1ccc(S(N)(=O)=O)cc1`, 3.12%; in that of `Cc1cc(O)cc(C)c1/C=C/c1cncc(C(=O)OC(C)(C)C)c1`, 2.26%.
On the same count and under the same terms, as for `COc1ccc(Nc2ncc(-c3ccccc3)o2)cc1OC`, the figure is -0.65%; as for `Fc1ccc(Nc2nccc(-c3c(-c4ccc(C(F)(F)F)cc4)nn4ncccc34)n2)cc1F`, 3.32%.
Regarding `O=C(O[C@H]1CN[C@H](C#Cc2cc3ncnc(Nc4ccc(OCc5cccc(F)c5)c(Cl)c4)c3s2)C1)N1CCOCC1`, the inhibition turned out to be 4.52%.
Turning to `COc1ccc2ncn(-c3cc(O[C@H](C)c4ccccc4C(F)(F)F)c(C(N)=O)s3)c2c1`, the inhibition is -1.87%.
Same read-out and setting: as for `CNC(=O)c1ncccc1Nc1nc(Nc2cc3c(cc2OC)CCCN3C(=O)CN(C)C)nc2[nH]ccc12`, the figure is 2.52%; as for `COc1ccccc1-c1cc(/C=C2\C(=O)Nc3ncc(Br)cc32)cc(Br)c1O`, 4.08%.
Still for that read-out and setting: as for `c1cnn2ncc(-c3ccnc(NCCCN4CCOCC4)n3)c2c1`, the figure is 1.77%; as for `CCCNc1cccc(-n2ncc3c(N/N=C/c4ccncc4)ncnc32)c1`, 1.29%; as for `OCCCNc1nccc(-c2c(-c3ccc(F)cc3)nn3cc(C(F)(F)F)ccc23)n1`, 1.62%.
With `CS(=O)(=O)Nc1ccc(-c2ccc3c(NC(=O)C4CC4)n[nH]c3c2)cc1`, the inhibition was found to be 4.47%.
As for `CN1CCC(C(=O)Nc2n[nH]c3nc(-c4ccc(O)cc4)c(Br)cc23)CC1`, the inhibition is -0.75% and 1.55%.
`CS(=O)(=O)Nc1ccc(-c2cc(-c3ccccc3)cc(C(N)=O)c2N)cc1`: the inhibition came to 2.42%.
Still for that read-out and setting: in the case of `COc1cccc(Nc2nccc(-c3cnn4ncccc34)n2)c1` it was 3.61%.
Regarding `CS(=O)(=O)CCNCc1ccc(-c2ccc3ncnc(Nc4ccc(OCc5ccccc5)cc4)c3c2)o1`, the inhibition came to 2.43%.
The same measure, in the same setting: as for `CC(C)c1ccc(-c2cc(-c3c[nH]nc3-c3ccccn3)ccn2)cc1`, the figure is -0.24%.
Same read-out and setting: in the case of `FC(F)(F)CNc1nccc(-c2cnn3ncccc23)n1` it was 3.44%; in that of `Cc1nnc(-c2cccc(-c3ccc(C(=O)NCC4CC4)cc3)c2)o1`, 3.29%; in that of `COc1ccc(-c2nn3ncccc3c2-c2ccnc(Nc3ccc(F)c(F)c3)n2)cc1`, 3.89%.
Same read-out and setting: in the case of `O=C(Nc1n[nH]c2nnc(-c3cccnc3)cc12)C1CC1` it was -0.12%; in that of `NS(=O)(=O)c1ccc(N/N=C2\C(=O)Nc3cccc(CCc4ccncc4)c32)cc1`, 0.32%; in that of `CNC(=O)c1cncc(/C=C/c2ccccc2C)c1`, 2.23%.
In the case of `NS(=O)(=O)c1ccc(N/N=C2\C(=O)Nc3ccc(C(=O)NCc4ccncc4)cc32)cc1`, the inhibition amounted to 1.86%.
For the compound `CCS(=O)(=O)c1ccc(OC)c(Nc2ncc(-c3cccc(F)c3)o2)c1`, the inhibition amounted to 3.7%.
In the case of `COc1cccc(-n2ncc3c(N/N=C/c4ccc(C(=O)NCCN(C)C)cc4)ncnc32)c1`, the inhibition is 1.94%.
The same measure, in the same setting: in the case of `COC(=O)Nc1nc2ccc(Oc3ccc(NC(=O)Nc4cc(C(F)(F)F)ccc4F)cc3)cc2s1` it was -1.45%; in that of `Cn1c(-c2nonc2N)nc2cnccc21`, 1.53%; in that of `CCN1CCC(C(=O)Nc2n[nH]c3nnc(-c4cccc(F)c4F)cc23)CC1`, 0.17%.
